# A number with no mark means an inactive call.
# How the values were obtained:
# Experiment in all cases: log2 ratio of Biotin-Ahx-Ub-VS probe labelling (fragment/DMSO); higher = less target engagement (more negative = stronger competition), active = hit call of the paper (q ≤ 0.05, log2 ratio ≤ -1)
# Details in all cases: compound concentration: 200 uM; treatment time: 3 h
# [1] = molecular target: T1, ALG13 (UniProt Q9NP73)
# T1 sequence (whole entry): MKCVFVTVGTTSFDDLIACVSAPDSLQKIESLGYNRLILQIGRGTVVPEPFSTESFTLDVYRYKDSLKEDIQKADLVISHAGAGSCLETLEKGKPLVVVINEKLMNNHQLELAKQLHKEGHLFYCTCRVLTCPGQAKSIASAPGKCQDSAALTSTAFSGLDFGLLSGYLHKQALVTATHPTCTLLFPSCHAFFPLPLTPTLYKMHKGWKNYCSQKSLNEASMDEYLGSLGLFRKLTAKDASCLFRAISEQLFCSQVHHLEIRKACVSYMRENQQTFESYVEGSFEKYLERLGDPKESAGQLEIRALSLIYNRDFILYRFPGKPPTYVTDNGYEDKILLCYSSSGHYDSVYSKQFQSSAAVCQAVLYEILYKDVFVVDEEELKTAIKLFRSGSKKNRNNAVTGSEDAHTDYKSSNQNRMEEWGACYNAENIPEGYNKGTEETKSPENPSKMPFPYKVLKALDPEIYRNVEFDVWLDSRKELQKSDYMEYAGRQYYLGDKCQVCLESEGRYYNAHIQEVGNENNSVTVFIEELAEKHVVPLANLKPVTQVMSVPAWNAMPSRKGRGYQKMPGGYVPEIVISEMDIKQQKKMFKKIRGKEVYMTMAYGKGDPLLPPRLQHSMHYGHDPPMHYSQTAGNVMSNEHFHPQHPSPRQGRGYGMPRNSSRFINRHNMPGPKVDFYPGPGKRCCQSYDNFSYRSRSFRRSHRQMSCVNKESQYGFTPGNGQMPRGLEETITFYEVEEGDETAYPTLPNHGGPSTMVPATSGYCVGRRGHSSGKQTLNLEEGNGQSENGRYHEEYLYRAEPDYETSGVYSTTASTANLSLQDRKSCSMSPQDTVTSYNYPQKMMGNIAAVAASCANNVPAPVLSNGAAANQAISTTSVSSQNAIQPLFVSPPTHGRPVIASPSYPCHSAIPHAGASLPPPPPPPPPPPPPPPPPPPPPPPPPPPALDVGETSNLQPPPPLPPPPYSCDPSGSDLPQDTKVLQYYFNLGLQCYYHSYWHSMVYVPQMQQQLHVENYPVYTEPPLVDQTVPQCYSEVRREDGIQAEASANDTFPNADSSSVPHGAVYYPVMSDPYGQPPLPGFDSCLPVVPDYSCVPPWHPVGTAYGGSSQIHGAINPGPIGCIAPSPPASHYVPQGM
# Summary of the method: (§1)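 HEK293T lysate (495 µg per sample, in Tris/CHAPS/IGEPAL buffer with protease inhibitors) was exposed in triplicate for 3 h to fragment at 200 µM or to vehicle, then to Biotin-Ahx-Ub-VS at 0.5 µM final for 1 h. Labelled DUBs were enriched on NeutrAvidin, digested with LysC and trypsin, and analysed by diaPASEF LC-MS/MS. Spectronaut label-free quantities were normalised to the global median, and values are average log2 ratios of fragment over vehicle from an unpaired t-test. Only proteins with ≥2 unique peptides were used.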
# [2] = molecular target: ATXN3 (UniProt P54252)
# Chain of ATXN3 (P54252 whole entry): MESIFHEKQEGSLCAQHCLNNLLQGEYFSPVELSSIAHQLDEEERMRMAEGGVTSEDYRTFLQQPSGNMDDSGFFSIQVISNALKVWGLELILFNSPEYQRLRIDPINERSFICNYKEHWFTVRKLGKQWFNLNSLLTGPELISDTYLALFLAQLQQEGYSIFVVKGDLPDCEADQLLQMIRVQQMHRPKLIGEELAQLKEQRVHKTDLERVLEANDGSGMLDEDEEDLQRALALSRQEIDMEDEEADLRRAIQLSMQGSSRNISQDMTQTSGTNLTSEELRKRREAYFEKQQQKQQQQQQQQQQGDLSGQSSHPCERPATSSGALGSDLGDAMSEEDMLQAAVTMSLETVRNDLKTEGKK
# Summary of the method: as §1
# [3] = molecular target: T2, BAP1 (UniProt Q92560)
# T2 sequence (whole entry): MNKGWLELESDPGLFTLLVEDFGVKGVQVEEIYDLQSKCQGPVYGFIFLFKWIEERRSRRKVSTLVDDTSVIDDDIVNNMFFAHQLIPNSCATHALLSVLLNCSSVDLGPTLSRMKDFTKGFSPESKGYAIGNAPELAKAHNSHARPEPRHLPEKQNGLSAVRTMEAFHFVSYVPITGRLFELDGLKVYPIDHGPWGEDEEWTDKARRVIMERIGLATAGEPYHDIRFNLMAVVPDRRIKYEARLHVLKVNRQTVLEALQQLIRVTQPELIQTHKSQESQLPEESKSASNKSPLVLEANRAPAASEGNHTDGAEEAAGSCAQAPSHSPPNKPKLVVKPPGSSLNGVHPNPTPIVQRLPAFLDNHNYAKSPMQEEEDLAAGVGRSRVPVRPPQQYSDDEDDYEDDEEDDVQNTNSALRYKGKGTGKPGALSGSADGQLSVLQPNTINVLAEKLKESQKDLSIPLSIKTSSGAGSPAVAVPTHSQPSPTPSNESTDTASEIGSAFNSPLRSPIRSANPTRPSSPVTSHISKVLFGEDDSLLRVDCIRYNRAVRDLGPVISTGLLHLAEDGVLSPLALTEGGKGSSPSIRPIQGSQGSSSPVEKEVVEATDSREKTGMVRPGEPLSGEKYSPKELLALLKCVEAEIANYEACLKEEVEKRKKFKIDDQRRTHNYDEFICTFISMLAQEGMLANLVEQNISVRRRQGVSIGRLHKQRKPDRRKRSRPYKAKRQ
# Summary of the method: as §1
# [4] = molecular target: EIF3F (UniProt O00303)
# Chain of EIF3F (O00303 whole entry): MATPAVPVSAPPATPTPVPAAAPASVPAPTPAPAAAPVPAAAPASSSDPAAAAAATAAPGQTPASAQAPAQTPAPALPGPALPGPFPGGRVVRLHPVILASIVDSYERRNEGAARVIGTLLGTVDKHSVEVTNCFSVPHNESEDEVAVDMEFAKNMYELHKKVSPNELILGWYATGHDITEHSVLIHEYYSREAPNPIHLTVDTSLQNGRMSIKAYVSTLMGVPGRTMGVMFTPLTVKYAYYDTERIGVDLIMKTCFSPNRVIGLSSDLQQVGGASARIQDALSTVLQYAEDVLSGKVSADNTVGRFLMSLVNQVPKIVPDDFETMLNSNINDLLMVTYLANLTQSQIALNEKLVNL
# Summary of the method: as §1
# [5] = molecular target: EIF3H (UniProt O15372)
# Chain of EIF3H (O15372 whole entry): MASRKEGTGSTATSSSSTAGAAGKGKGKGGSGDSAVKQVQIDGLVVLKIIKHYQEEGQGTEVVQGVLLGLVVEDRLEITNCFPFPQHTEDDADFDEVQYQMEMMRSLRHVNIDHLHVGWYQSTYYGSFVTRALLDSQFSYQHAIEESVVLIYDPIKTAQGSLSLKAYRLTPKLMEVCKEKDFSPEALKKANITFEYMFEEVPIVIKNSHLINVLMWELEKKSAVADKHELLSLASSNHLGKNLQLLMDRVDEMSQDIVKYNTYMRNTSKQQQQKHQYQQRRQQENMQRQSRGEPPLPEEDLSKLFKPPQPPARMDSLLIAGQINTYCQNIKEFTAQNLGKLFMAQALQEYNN
# Summary of the method: as §1
# [6] = molecular target: T3, FAM105A (UniProt Q9NUU6)
# T3 sequence (whole entry): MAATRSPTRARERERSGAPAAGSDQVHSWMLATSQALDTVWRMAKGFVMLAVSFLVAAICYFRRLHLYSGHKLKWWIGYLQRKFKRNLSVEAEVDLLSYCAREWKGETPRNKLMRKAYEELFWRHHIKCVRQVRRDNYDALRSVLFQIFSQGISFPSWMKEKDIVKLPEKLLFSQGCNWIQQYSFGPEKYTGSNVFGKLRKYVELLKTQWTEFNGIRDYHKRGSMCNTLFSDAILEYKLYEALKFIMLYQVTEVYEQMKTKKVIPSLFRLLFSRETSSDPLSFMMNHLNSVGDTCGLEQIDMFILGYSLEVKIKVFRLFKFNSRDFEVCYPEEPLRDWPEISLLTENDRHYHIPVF
# Summary of the method: as §1
# [7] = molecular target: OTUB1 (UniProt Q96FW1)
# Chain of OTUB1 (Q96FW1 whole entry): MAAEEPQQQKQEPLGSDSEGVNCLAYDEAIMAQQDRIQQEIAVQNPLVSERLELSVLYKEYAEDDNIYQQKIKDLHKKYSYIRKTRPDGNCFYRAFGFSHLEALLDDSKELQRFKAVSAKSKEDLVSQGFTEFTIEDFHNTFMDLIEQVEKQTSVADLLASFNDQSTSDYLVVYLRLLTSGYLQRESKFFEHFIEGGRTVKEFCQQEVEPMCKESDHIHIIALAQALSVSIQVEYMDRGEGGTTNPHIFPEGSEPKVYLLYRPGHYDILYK
# Summary of the method: as §1
# [8] = molecular target: T4, OTUD4 (UniProt Q01804)
# T4 sequence (whole entry): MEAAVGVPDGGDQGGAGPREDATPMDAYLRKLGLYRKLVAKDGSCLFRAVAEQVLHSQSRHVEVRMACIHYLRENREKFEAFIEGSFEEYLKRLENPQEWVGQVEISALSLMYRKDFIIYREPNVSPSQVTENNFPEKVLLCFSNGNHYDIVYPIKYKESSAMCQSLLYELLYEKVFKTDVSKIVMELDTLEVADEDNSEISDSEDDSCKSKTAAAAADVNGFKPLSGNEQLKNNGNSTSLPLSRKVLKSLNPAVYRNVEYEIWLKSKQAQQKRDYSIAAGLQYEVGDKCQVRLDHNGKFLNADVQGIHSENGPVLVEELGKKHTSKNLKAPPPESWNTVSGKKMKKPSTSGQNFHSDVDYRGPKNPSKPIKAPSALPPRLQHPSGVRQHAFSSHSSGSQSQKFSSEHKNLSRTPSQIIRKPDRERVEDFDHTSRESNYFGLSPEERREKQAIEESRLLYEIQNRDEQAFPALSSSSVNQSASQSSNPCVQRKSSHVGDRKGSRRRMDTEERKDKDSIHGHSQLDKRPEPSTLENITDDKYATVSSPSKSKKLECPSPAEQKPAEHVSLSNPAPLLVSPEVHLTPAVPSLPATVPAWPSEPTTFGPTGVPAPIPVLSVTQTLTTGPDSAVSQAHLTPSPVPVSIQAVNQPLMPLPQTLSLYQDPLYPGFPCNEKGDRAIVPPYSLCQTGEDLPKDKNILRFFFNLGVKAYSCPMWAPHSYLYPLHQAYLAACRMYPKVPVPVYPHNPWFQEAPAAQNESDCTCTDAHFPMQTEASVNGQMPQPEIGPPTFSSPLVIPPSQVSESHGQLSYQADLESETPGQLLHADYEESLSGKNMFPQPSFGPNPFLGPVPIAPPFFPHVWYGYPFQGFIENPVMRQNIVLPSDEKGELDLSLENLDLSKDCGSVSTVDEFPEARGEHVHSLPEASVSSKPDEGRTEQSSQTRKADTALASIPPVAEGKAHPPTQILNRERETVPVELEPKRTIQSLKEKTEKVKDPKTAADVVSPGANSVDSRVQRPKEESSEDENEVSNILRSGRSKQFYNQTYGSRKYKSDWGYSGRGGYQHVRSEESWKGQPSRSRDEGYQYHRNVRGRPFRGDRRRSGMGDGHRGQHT
# Summary of the method: as §1
# [9] = molecular target: T5, OTUD5 (UniProt Q96G74)
# T5 sequence (whole entry): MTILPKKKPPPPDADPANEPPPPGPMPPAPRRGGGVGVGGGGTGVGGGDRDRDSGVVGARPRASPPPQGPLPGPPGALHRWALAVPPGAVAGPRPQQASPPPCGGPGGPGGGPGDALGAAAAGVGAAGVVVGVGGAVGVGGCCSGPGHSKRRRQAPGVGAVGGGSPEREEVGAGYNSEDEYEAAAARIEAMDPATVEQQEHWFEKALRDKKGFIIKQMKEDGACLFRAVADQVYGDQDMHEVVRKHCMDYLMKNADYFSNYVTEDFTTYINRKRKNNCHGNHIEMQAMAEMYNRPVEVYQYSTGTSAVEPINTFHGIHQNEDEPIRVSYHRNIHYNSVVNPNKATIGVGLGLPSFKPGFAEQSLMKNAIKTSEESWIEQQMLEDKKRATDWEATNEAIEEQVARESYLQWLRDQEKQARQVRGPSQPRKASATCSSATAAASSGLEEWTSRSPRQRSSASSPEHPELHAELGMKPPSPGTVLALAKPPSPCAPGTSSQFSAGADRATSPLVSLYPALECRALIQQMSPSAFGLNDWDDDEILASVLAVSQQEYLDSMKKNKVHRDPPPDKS
# Summary of the method: as §1
smiles,measurement,setting,value
Cc1ccc(C(=O)NCCNC(=O)CCl)cc1,log2 ratio of Biotin-Ahx-Ub-VS probe labelling,[1],-0.0475
same,log2 ratio of Biotin-Ahx-Ub-VS probe labelling,[2],-0.159
same,log2 ratio of Biotin-Ahx-Ub-VS probe labelling,[3],-1.49 (active)
same,log2 ratio of Biotin-Ahx-Ub-VS probe labelling,[4],-0.13
same,log2 ratio of Biotin-Ahx-Ub-VS probe labelling,[5],-0.101
same,log2 ratio of Biotin-Ahx-Ub-VS probe labelling,[6],-0.349
same,log2 ratio of Biotin-Ahx-Ub-VS probe labelling,[7],-0.162
same,log2 ratio of Biotin-Ahx-Ub-VS probe labelling,[8],-0.371
same,log2 ratio of Biotin-Ahx-Ub-VS probe labelling,[9],-0.264

# From the supplement of paper PMC11732987, “Enantioselective OTUD7B fragment discovery through chemoproteomics screening and high-throughput optimisation” (Communications Chemistry, 2025)
